Results reported in the supplement of paper PMC7156485.
Several values for one entry are separate records, joined by “and”; a condition that tells them apart may be missing. Equal entries are not always repeated. ± gives the standard deviation of the averaged measurements.

tested on: HCC1569; assay: cell number relative to DMSO (% of DMSO); higher = more cells (less growth inhibition / toxicity); settings: concentration: 10 µM; 24 h
Procedure, shortened: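 Cell number or H1.0 nuclear intensity appears as percent of the plate control, based on the median of replicates. Measurements came from HCC1569 and TDF cells exposed in triplicate to compounds at 10 µM for 24 h at 37 °C, then imaged in six fields per well at ×10. Positional effects were smoothed out of HCC1569 values.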
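Further: TDF denotes transformed human dermal fibroblasts of mesenchymal origin.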

Compound	cell number
O=c1cc(-c2ccccc2)[nH]c2nc(Cl)ccc12 [7-Chloro-4-hydroxy-2-phenyl-1,8-naphthyridine]	76.7
Cl.Cl.N=C(N)c1ccc(N)cc1 [4-Aminobenzamidine dihydrochloride]	99.9
CCCCCCCCCCCCCCCCCCOCC(COP(=O)([O-])OCC[N+](C)(C)C)OC(C)=O (centres undefined)	98.8
COc1cc(O)c(C(=O)C=Cc2ccccc2)c(OC)c1 [Flavokawain B]	75.4
CC(C)C(CO)Nc1nc(Nc2ccc(C(=O)O)c(Cl)c2)c2ncn(C(C)C)c2n1 (centres undefined) [Purvalanol B]	101
COc1ccc(-c2cc(=O)c3c(OC)c(OC)c(OC)cc3o2)cc1OC [Sinensetine]	101
CCCCCCCCCCCCCC(=O)NC(C)C(O)c1ccccc1 [D-erythro MAPP]	104
O=c1cc(N2CCOCC2)oc2c(-c3ccccc3)cccc12	83.3
CNCCC(Oc1ccc(C(F)(F)F)cc1)c1ccccc1.Cl (stereo not drawn) [R-(-)-Fluoxetine hydrochloride]	92
Cc1cccc(-c2[nH]c(C(C)(C)C)nc2-c2ccc3c(c2)OCO3)n1.Cl [TGF-b RI Inhibitor III]	96.3
Cc1cnc(NC(=O)C2=C(O)c3ccccc3S(=O)(=O)N2C)s1 [Meloxicam]	103
O=C(O)COc1ccc(C(=O)c2cccs2)c(Cl)c1Cl [[2,3-dichloro-4-(2-thienylcarbonyl)phenoxy]acetic acid]	106
CC(=O)NC(CS)C(=O)O (centres undefined) [N-Acetyl-Cysteine]	102
COc1ccc(Cl)cc1C(=O)NCCc1ccc(S(=O)(=O)NC(=O)NC2CCCCC2)cc1 [Glyburide]	107
CC(C)NCC(O)COc1ccc(CC(N)=O)cc1 (stereo not drawn) [R(+)-Atenolol]	98.9
O=c1c(-c2ccc(F)cc2)c(-c2ccncc2)[nH]n1-c1ccc(Cl)cc1 [p38 MAP Kinase Inhibitor]	102
COc1ccc(/C=C\c2cc(OC)c(OC)c(OC)c2)cc1OP(=O)([O-])[O-].[Na+].[Na+]	57.8

Compound	cell number
CN1CCN(C2Cc3ccccc3Sc3ccc(Cl)cc32)CC1.O=C(O)C=CC(=O)O (centres undefined) [Clorotepine maleate]	98.5
O=C(O)c1cc(N(Cc2ccccc2O)Cc2ccccc2O)ccc1O [Lavendustin B]	102
N#CC(=C(N)Sc1ccccc1N)C(C#N)=C(N)Sc1ccccc1N	102 and 101
O=c1cc(-c2ccccc2)oc2cc(O)c(O)c(O)c12 [Baicalein]	98.9 ± 2.6
CCCCNc1ccc(C(=O)OCCN(C)C)cc1.Cl [Tetracaine hydrochloride]	100
COc1cc(C(O)C(=O)O)ccc1O (centres undefined) [hydroxy(4-hydroxy-3-methoxyphenyl)acetic acid]	99.7
CN(C)CCOC(=O)COc1ccc(Cl)cc1.Cl [Centrophenoxine hydrochloride]	101
CC(=O)Oc1cc(C(C)C)c(OCCN(C)C)cc1C.Cl [Moxisylyte hydrochloride]	105
NCC(O)(CS(=O)(=O)O)c1ccc(Cl)cc1 (centres undefined) [2-Hydroxysaclofen]	101
N#Cc1c(NC(=O)c2cccc3ccccc23)sc2c1CCCC2 [JNK Inhibitor IX]	62.6
COc1cccc2oc(-c3ccccc3)cc(=O)c12 [5-Methoxyflavone]	99.7
CN(C)CCOc1ccc(C(=C(CCCl)c2ccccc2)c2ccccc2)cc1 [Toremifene]	97.2
CN1CCC(=C2c3ccccc3CC(=O)c3sccc32)CC1 [Ketotifen]	104
CC(=O)Oc1ccccc1C(=O)Oc1ccc(CO[N+](=O)[O-])cc1 [4-[(nitrooxy)methyl]phenyl 2-(acetyloxy)benzoate]	50.1
CN(C)C(N)=NCCCC(N)C(=O)O.Cl (centres undefined) [N^G,N^G-Dimethylarginine hydrochloride]	104
FC(F)(F)c1cc(NC(=S)Nc2ccc(Br)cc2-c2nn[nH]n2)cc(C(F)(F)F)c1	90.3
CCCC(CCC)C(N)=O [2-propylpentanamide]	112
